Compound activity (PubChem BioAssay)
Shown are actives, neighbours in structure and some others; about 3.8% of the full set was active somewhere.
ATXN viability: cell viability loss in ATXN counter-screen | Potency, µM (highest dose often 56.7 µM), usual class: cytotoxic | 400,000 compounds, 0.49% hits | S2 cells (HEK-293 line with an ATXN2-luciferase reporter) viability, CellTiter-Fluor protease fluorescence, 24 h | AID 651635; note: nearly all actives have a fitted effect of over 40% in size
TGFb SMAD3 inh: inhibitors of TGF-b signaling | HepG2 CAGA-GFP TGF-b/SMAD3 reporter, GFP fluorescence, 18 h; TGF-beta stimulated, 500 pg/mL final | Potency, µM (doses to about 46.1 µM), without a hit: top-dose activity, negative = inhibition, actives largely listed as inhibitors | 410,000 compounds, 1.2% hits; note: % is set by controls: 0 for no effect and ±100 for the full control effect; nearly all actives have a fitted effect of over 65% in size
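HEPG2 CAGA-GFP, 1000 cells/well; 2 h settle, 37 C; cpd via pin tool; TGF-b 500 pg/mL final; 18 h, 37 C; GFP imaging ex488/em500-530; %Activity normalised to -TGF-b and +DMSO controls; CRC fit, curve class.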
A549 tox: A549 cytotoxicity, counter-screen for Nrf2 inhibitors. Potency, µM (doses to about 46 µM), for the others: at the top dose activity change, negative = cytotoxicity, hits mostly inhibitors. A549 ARE-Fluc cells, CellTiter-Fluor viability, 18-24 h. 390,000 compounds, 0.16% hits. AID 504648; note: % is set by controls: 0 for no effect and ±100 for the full control effect
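A549 ARE_Fluc cells in 5% FBS OPTI-MEM were exposed to compounds in concentration-response for 18-24 h at 37 deg C. Viability was read by CellTiter-Fluor fluorescence (Ex 405/Em 525) after 30 min, before the luciferase read.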
HepG2 viability: kills HepG2 cells in TGF-b inhibitor counter-screen. HepG2 CAGA-GFP viability, ATP luminescence, 18 h. Potency, µM (titrated, usually from 46.1 µM), without a hit: at the top dose activity change, negative = cytotoxicity, actives largely listed as cytotoxic. 410,000 compounds, 0.76% hits. AID 588856
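CellTiter-Glo luminescence gave cytotoxicity after 18 hours at 37 degrees C. The cells were HepG2 CAGA-GFP in 1% FBS DMEM, stimulated with 500 pg/mL TGF-beta after compound addition. %Activity was normalised to no-cell wells (complete cell-killing) and DMSO (no toxicity), and curves were fitted and classified.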
ATXN2 expr inh: ATXN2 expression inhibition | HEK-293 ATXN2-luciferase reporter, luminescence, 24 h | Potency, µM (series often up to 57 µM), for inactives: at the top dose activity change, negative = inhibition, usual class: inhibitors | 360,000 compounds, 0.72% hits; note: % is set by controls: 0 for no effect and ±100 for the full control effect; nearly all actives have a fitted effect of over 55% in size
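qHTS (up to 57 uM final) was run with 24 h compound exposure of reporter cells at 37 °C. Each well was multiplexed: SteadyGlo luminescence measured ATXN2-luciferase expression after a fluorogenic Gly-Phe-AFC viability readout (25 uM final).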
Nrf2 block: inhibitors of Nrf2 signaling | 360,000 compounds, 2.1% hits | A549 ARE-Fluc reporter, luciferase luminescence, 18-24 h | Potency, µM (series often up to 46 µM), without a hit: at the top dose activity change, negative = inhibition, actives largely listed as inhibitors; note: % is set by controls: 0 for no effect and ±100 for the full control effect; nearly all actives have a fitted effect of over 60% in size
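A549 ARE_Fluc cells, 5000/well, 5% FBS OPTI-MEM; compounds in dose-response, 18-24 h at 37 °C/5% CO2; CellTiter-Fluor viability read (Ex 405/Em 525), then BugLite luciferase luminescence = Nrf2 activity.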
* = called active by the depositor; i = inactive; u = inconclusive; x = no result shown; ! = not active in a repeat; [ ] = dose if it differs, or a comment. Calls come from the whole dose curve; as a rule, active = well fitted curve in the direction sought with a large enough effect; inconclusive = small, poorly fitted or top-dose-only effect, or another doubt; inactive = no such curve, though single readings can be large; an effect the other way counts as inactive or inconclusive. Potency is the fitted concentration of half-maximal effect.

SMILES | ATXN viability | TGFb SMAD3 inh | A549 tox | HepG2 viability | ATXN2 expr inh | Nrf2 block
COc1ccc2c(c1OC)C(=O)N(c1cccc(/C=C/C(=O)O)c1)C2 | i | 0% | -4% | -32% | -33% | 16µM*
Cc1cc(C)c(CN2CCN(C(=O)Cn3cnc(C(=O)Nc4ccc(C)c(C)c4)n3)CC2)c(C)c1 | u | 16µM* | u | -99% | u | u
CCCNC(=O)c1ccc(COc2ccc(CCC)cc2OC)o1 | i | 0% | 3% | -30% | -1% | -7%
Cc1ccc(OCc2ccc(C(=O)Nc3c(C)nn(Cc4c(F)c(F)c(F)c(F)c4F)c3C)o2)c([N+](=O)[O-])c1 | u | u | -29% | -5% | -24% | 8.2µM*
Cc1nc2ccccn2c1C(=O)NNS(=O)(=O)c1ccc(C(C)(C)C)cc1 | u | 10% | -2% | 0% | -37% | 9.2µM*
Nc1nccc(SCc2ccc(Cl)cc2Cl)n1 | i | 15% | 2% | 2% | 1% | -5%
Cc1cc(C)c(S(=O)(=O)Nc2cc(SCC(=O)O)c(O)c3ccccc23)cc1C | x | u | 3% | -106% | u | 5%
CCOc1ccccc1NC(=O)CSc1nc2ccccc2c2nc(CCn3cncc3C)nn12 | 28µM* | u | -24% | -23% | -1% | x
COc1ccc(-c2cn3nc(SCC(=O)Nc4cccc(C)c4C)ccc3n2)cc1 | i | 4% | 5% | -2% | 44% | x
COc1cccc(CNS(=O)(=O)c2ccccc2Br)c1OC | i | -12% | 2% | 1% | 12% | 8%
O=C(NCc1ccco1)c1cccc2c(-c3ccc(F)c(F)c3)coc12 | i | 26% | x | -14% | 12% | x
O=C1NC[C@H](CCCCN2C[C@H](Cc3ccccc3)N(CC3CCCCC3)C(=O)C2=O)N(CC2CCCCC2)C1=O | 14µM* | x | x | x | -22% | x
COc1ccc(C2CC(O)(c3ccccc3)Oc3cc(OC)ccc32)cc1 (stereo not drawn) | u | 18µM* | 0% | 13µM*! | -18% | 14%
COc1ccc(-c2csc(NC(=O)c3ccco3)n2)cc1 | i | 0% | 2% | -39% | 46% | u
Cc1cccn2c(=O)c(C(=O)NC(C)c3ccccc3)c(O)nc12 (stereo not drawn) | u | -4% | u | -31% | -19% | 6.5µM*
O=C(NC(=S)NNC(=O)c1ccc(Cl)cc1Cl)c1cccnc1 | i | -4% | 0% | -23% | -17% | 11%
CC(=O)Nc1ccc(-c2nnc3n(Cc4ccc(C)cc4)c(=O)c4ccccc4n23)cc1 | i | 6% | 5% | -17% | 0% | 18%
Cc1ccc(OC(C)c2nnc(N)s2)cc1Cl (stereo not drawn) | i | 7% | -5% | 0% | -31% | 16µM*
Cc1ccccc1NC(=O)CCn1nc(-c2ccccc2)c2ccccc2c1=O | u | u | 4% | -7% | -24% | x
CCCCCCCCCCn1ccc(=N)cc1 | i | u | -28% | -49% | u | 15µM*
COc1cc(NC(=O)c2ccc([N+](=O)[O-])o2)ccc1NC(=O)c1ccco1 | i | 1.1µM* | -8% | 4% | x | -22%
CC1(C)C[C@H](O)[C@]2(CO)[C@H](O)C[C@]3(C)C(=CCC4[C@@]5(C)CC[C@H](O)C(C)(C)C5CC[C@]43C)[C@@H]2C1 (stereo partly drawn) | u | u | u | 11µM* | u | u
COc1ccc(CNc2oc(-c3ccc(COc4ccccc4C)o3)nc2C#N)cc1 | u | -11% | 0% | 14µM* | -1% | 21µM*
COc1cc(CNC(=O)Nc2nc(C(N)Cc3ccc(Cl)cc3)cs2)cc(OC)c1OC (stereo not drawn) | 25µM* | u | x | 18µM* | u | x
CCC1(c2ccc(F)cc2)NC(=O)N(CC(=O)N2CCN(S(=O)(=O)c3ccc(C)cc3C)CC2)C1=O (stereo not drawn) | u | u | -22% | -29% | x | 18µM*
